# From PubChem
# BCR signal inh: inhibitors of chronic active B-cell receptor signaling. Potency, µM (doses to about 46.1 µM), hits mostly inhibitors. 340,000 tested, 0.05% active. ABC-DLBCL IkBa-CBG/CBR reporter, luminescence ratio, 4 h; active = well fitted inhibition curve with a large enough effect in the signal ratio, with a control signal flat, not every such curve was filed as active; inconclusive = small, poorly fitted or top-dose-only effect, or effect the other way, or a change in a side signal; the % refers to the signal ratio
#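 Compounds up to 46 uM were incubated four hours with TMD8 cells whose green CBG68 luciferase is fused to IkappaBalpha; red CBR luminescence normalised the signal, and concentration-effect curves were fitted to fusion, red and ratio data.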
# SW480 rerep: DNA re-replication induction in SW480 cells; 340,000 tested, 1.8% active; Potency, µM (highest dose often 46.1 µM), actives largely listed as activators; SW480 DNA re-replication, Hoechst DNA content imaging, 48 h; also: nearly all actives have a fitted effect of over 55% in size
#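 Treated cells incubate 48 hr (37 C, 5% CO2), are stained 40 min with Hoechst, and nuclear fluorescence is enumerated; a rise in nuclei with high DNA signal marks re-replication.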
# MCF10A rereplic: inducers of DNA re-replication in MCF 10A breast cells. MCF 10A DNA re-replication, Hoechst nuclear intensity, 48 h. Potency, µM (top dose mostly 46.1 µM), actives largely listed as activators. 350,000 tested, 2.9% active; also: nearly all actives have a fitted effect of over 50% in size
# IL-1B inflam inh: inflammasome signaling inhibition, IL-1 beta readout; 360,000 tested, 4.7% active; THP-1 LPS/ATP IL-1B secretion, AlphaLISA, 16 h; stronger effect = lower value; activity change, % at 57.5 µM; AID 743279; in the data active = activity change below about -50%; inconclusive = mostly about -30% to -49%
#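 THP-1 cells pretreated 1 hr with compounds (up to 57.5 uM final), then stimulated with LPS (250 ng/mL final) plus ATP (1.25 mM final); secreted IL-1B measured by AlphaLISA after 16 hr, decreased signal indicating inhibition.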
# TDP1 cell noCPT: qHTS for Inhibitors of human tyrosyl-DNA phosphodiesterase 1 (TDP1): qHTS in cells in absence of CPT; DT40 Tdp1-/- hTDP1 cells, no CPT, ATP luminescence, 48 h; 420,000 tested, 15% active; AID 686978, 2013; Potency, µM (series often up to 46.2 µM), most hits filed as inhibitors; also: nearly all actives have a fitted effect of over 55% in size
#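 Camptothecin absent (DMSO only). Human TDP1-complemented DT40 knockout cells, 400 cells/well, 37 °C for minimum 48 hr; ATP measured via CellTiter-Glo, 30 min dark incubation, luminescence.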
# TDP1 cell CPT: DT40-hTDP1 cell growth loss with CPT | chicken DT40 Tdp1-/-;hTDP1 cells + 20 nM CPT, ATP luminescence, 48 h | Potency, µM (highest dose often 46.2 µM), actives largely listed as inhibitors | 420,000 tested, 12% active | AID 686979; also: nearly all actives have a fitted effect of over 55% in size
#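 Cell growth measured by CellTiter-Glo luminescence after a minimum 48 h, 37 C compound exposure with 20 nM CPT in Tdp1-knockout DT40 cells stably expressing hTDP1, seeded 400/well; qHTS titration format.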
# Hits are given with their value; . = inactive; ? = inconclusive; / = no result given; ! = not active in a repeat; [ ] = dose if it differs, or a comment. Compounds with a hit are over-represented: about 19% of the library has one in this group of screens. Unless noted, calls follow the shape of the dose curve; as a rule, active = well fitted curve in the direction sought with a large enough effect; inconclusive = small, poorly fitted or top-dose-only effect, or another doubt; inactive = no such curve, though single readings can be large; an effect the other way counts as inactive or inconclusive.
SMILES,BCR signal inh,SW480 rerep,MCF10A rereplic,IL-1B inflam inh,TDP1 cell noCPT,TDP1 cell CPT
Nc1ccc(C(=O)N2CCCC2)cc1CS(=O)(=O)c1ccc(Cl)cc1,.,.,.,.,.,.
Cn1c(/C=N/Nc2nc3ccccc3[nH]2)nc2ccccc21,?,?,.,.,29µM,?
CCc1cc2c(=O)c(-c3nc4ccccc4n3C)c(C)oc2c(CN2CCCCC2)c1O,.,.,.,.,?,26µM
O=C(C1CCCCC1)N1CCC2CC1c1cc(-c3ccc4c(c3)OCO4)ccc12 (centres undefined),/,/,/,.,18µM,18µM
C=CCC(NCc1ccccc1)c1ccc(C)o1 (centres undefined),/,.,.,.,?,?
CCn1cc(C(=O)NCCc2ccc(OC)c(OC)c2)c(=O)c2cc(S(=O)(=O)N3CCc4ccccc4C3)ccc21,/,/,/,/,26µM,?
COc1cc2c(c(OC)c1OC)-c1c(cc3c(c1O)OCO3)C[C@@H](C)[C@@H](C)C2,.,.,?,.,?,23.1µM
COC(=O)c1cc2sc(Cl)cc2n1CC(=O)Nc1cc(C)cc(C)c1,/,/,/,/,?,21µM
COC(=O)c1ccccc1SC1CC(=O)N(c2ccccc2)C1=O (centres undefined),?,.,.,.,.,?
O=c1[nH]cnc2n[nH]nc12,/,/,/,/,?,.
CCn1c(Cn2nnc(-c3ccccc3)n2)nnc1SCC(=O)Nc1ccc(C(C)=O)cc1,?,.,.,.,.,.
Cn1nc(C(=O)NNC(=O)C(CCC(N)=O)NS(=O)(=O)c2ccc(Cl)cc2)c2ccccc2c1=O (centres undefined),.,.,.,.,.,.
O=C(NCC(c1ccco1)N1CCCC1)c1ccccc1F (centres undefined),.,.,.,.,.,.
Cc1ccc(C(O)c2ncc(-c3ccc(Cl)cc3)[nH]2)c(C)c1 (centres undefined),/,/,/,.,16µM,?
O=C1C(Cc2ccccc2)Nc2ncnc(N3CCN(c4ccccc4)CC3)c2N1Cc1ccc(Cl)cc1 (centres undefined),.,.,.,-56,18µM,?
Cc1cc(C)c(Cn2c(=O)n(-c3ccccc3Cl)c(=O)c3c(C)c(C(=O)N(C)C)sc32)c(C)c1,.,/,/,/,.,.
Cc1cccc(CS(=O)(=O)c2nnc([C@H](Cc3ccccc3)NC(=O)OC(C)(C)C)o2)c1,?,?,3.3µM,?,1.5µM,1.3µM
Oc1ccccc1CNc1ccc(OC(F)(F)F)cc1,?,.,.,-89,?,.
Cc1ccc(S(=O)(=O)N2[C@H](CC(=O)c3cccc4ccccc34)OC[C@@H]2C)cc1,/,/,/,.,?,?
Cn1cnnc1SCC(=O)NC1CCCC1,.,.,.,.,.,.
Cc1cc(Br)cn2c(Cc3ccsc3)c(-c3cccc(Br)c3)nc12,/,/,/,.,.,.
Cc1nc2cc(C(F)(F)F)ccc2n1CCNc1nc(-c2ccc([N+](=O)[O-])c(Cl)c2)cs1,?,.,.,?,21µM,?
COc1cccc(-c2cn3c(n2)sc2cc(C(=O)NCc4ccccc4F)ccc23)c1,/,/,/,/,16µM,?
Cc1ccc2oc(C(=O)N3CCN(CC(=O)NC(C)C)CC3)c(C)c2c1,.,.,.,.,.,.
COC(=O)c1ccc(CN(C)S(=O)(=O)c2cccs2)cc1,.,.,.,.,.,.
SMILES,BCR signal inh,SW480 rerep,MCF10A rereplic,IL-1B inflam inh,TDP1 cell noCPT,TDP1 cell CPT
CCCCN(C)CCNC(=O)C1CCN(S(=O)(=O)c2cccc3nsnc23)CC1,.,.,.,.,.,.
CN(CCOc1ccccc1)S(=O)(=O)c1ccc2oc3ccccc3c2c1,.,.,?,.,23µM,?
CC(NC(=O)COC(=O)c1ccc(CO)cc1)C1CC2CCC1C2 (centres undefined),.,.,.,.,.,?
CN(C)CC(C)(C)CNS(=O)(=O)c1ccc(Cl)c(Cl)c1,?,?,?,-53.8!,2.31µM!,.
COc1ccccc1C(=O)C1CCCN(C(=O)c2snnc2C)C1 (centres undefined),.,.,.,.,.,?
CC1(C)CC(NC(=O)c2ccc(Br)o2)CC(C)(C)N1,.,.,.,.,.,.
O=C(Oc1ccc2ccccc2c1Cl)N1CCCCCC1,?,.,.,.,?,.
CCCCCCc1cc2cc(C(=O)Nc3ccccc3)c(=O)oc2cc1O,?,2.1µM,?,.,3.7µM,3.3µM
COc1ccc(C)cc1NC(=O)c1ccc2c(O)c(S(=O)(=O)c3ccccc3)c(=O)[nH]c2c1,.,.,.,.,.,.
COc1c(C(=O)NNC(=O)c2ccccc2Cl)csc1Br,?,.,.,.,.,.
O=C(NCc1ccc(F)cc1)c1ccc(CS(=O)(=O)c2ccc(Cl)cc2)o1,.,/,/,/,16µM,?
COc1cccc(/C=N/NC(=O)CCn2cnc3ccccc32)c1,.,3.66µM,?,.,.,.
COC(=O)CCC(=O)N1CCC(CCC(=O)NCc2ccc(F)cc2)CC1,.,.,.,.,.,.
CCOC(=O)CSc1nc(N)c(C#N)cc1C#N,.,.,.,?,16µM,.
CCOc1ccccc1NS(=O)(=O)c1ccc2oc(=O)c3ncn(C)c3c2c1,/,/,/,/,.,.
COc1ccccc1NS(=O)(=O)c1ccc(C(=O)NCC(c2ccco2)N2CCCCC2)cc1 (centres undefined),/,.,.,.,.,15µM
COCCNC(=O)c1ccc(N2CC3CC(C2)c2cccc(=O)n2C3)c(NC(=O)c2ccc(C(C)(C)C)cc2)c1 (centres undefined),/,/,/,.,?,.
O=C(OCC(=O)N1CCN(C(=O)c2ccco2)CC1)c1cccc(S(=O)(=O)N2CCc3ccccc32)c1,.,.,?,.,?,.
COc1ccc(OC)c2[nH]c(=O)c(CCNC(C)=O)cc12,.,.,.,.,.,.
CC(C)(C)NC(=O)CN1CCN(C(=O)CCl)CC1,?,.,.,-79,21µM,23µM
COc1cccc(-n2c(=O)c3cc(OC)c(OC)cc3n(CC(=O)Nc3ccc(F)cc3)c2=O)c1,/,/,/,/,.,?
